# Experimental data as given in ChEMBL document CHEMBL1157539, “Thousands of chemical starting points for antimalarial lead identification” (Nature, 2010).
# How the values were obtained:
# Assay type in all cases: functional
# Plasmodium falciparum [1] = assay: GSK_TCMDC: Inhibition of Plasmodium falciparum 3D7 in whole red blood cells, using parasite LDH activity as an index of growth. Test compounds present at 2uM
# Plasmodium falciparum [2] = assay: GSK_TCMDC: Inhibition of Plasmodium falciparum Dd2 in whole red blood cells, using parasite LDH activity as an index of growth. Test compounds present at 2uM
# HepG2 = assay: GSK_TCMDC: Percent inhibition of human HepG2 cell line. Test compounds present at 10uM.
SMILES,Inhibition (Plasmodium falciparum [1]) [%],Inhibition (Plasmodium falciparum [2]) [%],Inhibition (HepG2) [%]
COc1cc([N+](=O)[O-])ccc1NC(=O)c1cc(Cl)ccc1O,87,100,92
CCc1ccc(NC(=O)c2ccc(CN3CCCN(Cc4cccc(C)c4)CC3)cc2)cc1.O=C(O)C(F)(F)F,80,0,53
CCCCNCc1ccc(-c2nc(CN(CCCn3ccnc3)C(=O)Nc3ccc(CC)cc3)cs2)cc1.O=C(O)C(F)(F)F,100,56,21
O=C(Nc1cccc(CN2CCCN(CC3CCCCC3)CC2)c1)c1cc2ccccc2s1.O=C(O)C(F)(F)F,96,15,29
Cc1ccc2c(O)c([N+](=O)[O-])c(O)nc2c1,98,0,3
Oc1ccc(Cl)cc1CN1CCCC(COC(c2ccc(F)cc2)c2ccc(F)cc2)C1 (centres undefined),98,100,20
Cc1cc(=NN=Cc2ccccc2)c2cc(F)ccc2[nH]1,100,94,11
CCCCc1cc(NCC)nc(Nc2ccc(F)cc2)n1,98,56,33
CC(C)CNC(=O)c1ccnc(-c2ccc(CNCCCc3ccccc3)cc2)c1.O=C(O)C(F)(F)F,99,22,12
COc1ccc(NC(=O)NC2CCN(CCCCCNC(=O)/C=C/c3ccc(Cl)c(Cl)c3)CC2)cc1,96,1,5
O=C(Nc1ccc(Cl)cc1)Nc1ccc(-c2ccc(-c3nc4ccccc4[nH]3)cc2)cc1,100,99,47
COc1ccccc1N1CCN(C(C(=O)NCc2ccc3c(c2)OCO3)c2ccc3c(c2)OCCCO3)CC1 (centres undefined),88,13,15
COc1cccc(NC(=O)Nc2ccc(Nc3nc(C)cc(N(C)C)n3)cc2)c1,100,100,14
Cc1cccc2nc(-c3ccc(-c4ccc(CN5CCC(CCN6CCCCC6)CC5)cc4)cc3)[nH]c12.O=C(O)C(F)(F)F,100,100,99
O=C(Nc1cccc(CN2CCN(C(=O)c3ccccc3)CC2)c1)c1ccco1.O=C(O)C(F)(F)F,95,42,6
COc1cc(F)c2ncc(F)c(CCN3C[C@H](CNCc4ccc5c(n4)NC(=O)CS5)[C@H](O)C3)c2c1.Cl,91,47,10
O=C(NCCN1CCCCC1)c1ccc(Nc2nccc(Nc3ccc(Oc4ccccc4)cc3)n2)cc1,100,91,58
CNCCCn1c(N(C)C)nc2cc(-n3cnc4cc(-c5ccc(Cl)cc5)sc4c3=O)ccc21.O=C(O)C(F)(F)F,86,27,39
N#Cc1ccc(OCCN(Cc2ccccc2C(F)(F)F)c2ccc(C#N)c(C(F)(F)F)c2)cc1,100,84,69
Cl.c1ccc(COc2ccc(Nc3ncnc4cnc(-c5ccc(CN6CCCCC6)o5)cc34)cc2)cc1,90,13,0
COc1cc(NCC(O)CNc2cc(Cl)nc3ccccc23)nc2ccccc12 (centres undefined),99,99,17
CCCCCCCN1CC[C@@H](CCCc2ccnc3ccc(OCCCCNC(N)=O)cc23)[C@@H](CC)C1.O=C(O)C(=O)O,93,18,41
Cc1[nH]c2ccccc2c1CC1CCN(CC2CCN(C(=O)/C=C/c3ccc(Cl)c(Cl)c3)CC2)CC1,92,14,34
FC(F)(F)c1ccc2[nH]c(-c3ccc(-c4cccc(CNCc5cnn(-c6ccccc6)n5)c4)cc3)nc2c1.O=C(O)C(F)(F)F,99,83,19

SMILES,Inhibition (Plasmodium falciparum [1]) [%],Inhibition (Plasmodium falciparum [2]) [%],Inhibition (HepG2) [%]
CCNc1cc(C)nc(Nc2ccc(C)cc2)n1,100,85,12
O=C(N[C@@H](Cc1ccccc1)C(=O)NC1CCCCCC1)c1ccc(O)c(-c2cccc(C(F)(F)F)c2)c1,98,70,0
O=C(c1ccc(Cl)cc1)N1CCOC(CCN2CCC(c3ccccc3)CC2)(c2ccc(Cl)c(Cl)c2)C1 (centres undefined),98,68,19
CCCCCN1CCCC1CNS(=O)(=O)c1ccc(C(=O)Nc2ccc(C(F)(F)F)cc2)cc1.O=C(O)C(F)(F)F (centres undefined),87,0,19
Cc1cccc(C(=O)N2CCN(Cc3cccc(NC(=O)c4ccco4)c3)CC2)c1.O=C(O)C(F)(F)F,94,79,7
Cc1nc2nc(N)nc(N)c2c(C)c1Cc1ccccc1.Cl,95,0,62
O=C(O)C(F)(F)F.O=[N+]([O-])c1cccc(CNC2CCN(Cc3ccc(-c4ccccc4)cc3)CC2)c1,100,96,25
COc1ccccc1-c1cccc2c(NC(=O)Nc3ccc4nccc(N5CCN(C)CC5)c4c3)ccnc12,94,34,3
Cc1cc(-c2ccc(CNCCc3cccs3)cc2)ccc1S(=O)(=O)NCc1ccccc1.O=C(O)C(F)(F)F,94,0,28
O=C(Nc1cccc(CN2CCCN(Cc3cccc(Cl)c3)CC2)c1)c1ccc(Cl)c(Cl)c1.O=C(O)C(F)(F)F,89,17,18
Cc1cc(N)cc2nc(-c3ccc(N)cc3)[nH]c12,96,75,0
O=C(O)C(F)(F)F.O=C(c1cccs1)N(Cc1cccc(-c2ccc(CNCCc3ccccc3)cc2)c1)C1CCN(Cc2ccccc2)CC1,95,76,3
CC(C)(C)OC(=O)n1cc(C2CCN(CCCC34CCCc5cccc(c53)NC4=O)CC2)c2ccncc21 (centres undefined),92,0,20
Cc1cccc(-c2ccc(NC(=O)Nc3ccc4nccc(N5CCN(C)CC5)c4c3)cc2C)n1.Cl,100,95,4
COc1ccc2nccc(N(C)CC3(O)CCN(CCc4ccc5c(c4)NC(=O)CS5)CC3)c2n1.Cl,91,67,10
CCCNc1ccc2nccc(CCN3CCC(NCc4ccc5c(n4)NC(=O)CS5)CC3)c2n1,100,0,24
N=C(N)NC(=O)Nc1cc(Cl)c(F)c(Cl)c1,100,64,22
CCc1c(C(=O)NC2CCC(N3CCC(c4ccccc4OC)CC3)CC2)[nH]c2ccc(OC)cc12 (centres undefined),100,99,43
COc1c(I)cc(Cc2cnc(N)nc2N)cc1I,91,0,5
CC(=O)N(C)C1CCN(Cc2ccc(-c3ccc(-c4nc5cc(F)ccc5[nH]4)s3)cc2)C1.O=C(O)C(F)(F)F (centres undefined),98,22,46
O=C1C(c2ccccc2)=C(Nc2cc(Cl)cc(Cl)c2)c2ccccc21,96,94,0
O=C(Nc1ccc(-c2ccc(-c3nc4ccccc4[nH]3)s2)cc1)c1ccncc1,94,95,21
Cc1cc(-c2cccc3c(C(=O)N4CCc5cc6nccc(N7CCN8CCC[C@H]8C7)c6cc54)cccc23)cc(C)n1.Cl,97,76,13
O=C(/C=C/c1ccc(Cl)cc1)NCCCCCN1CCCC(C(=O)Nc2ccc(F)c(Cl)c2)C1 (centres undefined),94,6,27
